The whole screen tested about 370,000 compounds, of which about 5,400 (1.5%) were called active. What follows is part of a selection rich in actives, with near analogues and random picks from the rest. A number with no mark means an inactive call.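 How the source made its calls: active means activation above the mean of all tested compounds plus 3 SD (cut at about 5.5% in these data); inactive means the rest.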
These molecules were tested on DAF-12 nuclear receptor (Haemonchus contortus) (assay: hcDAF-12 driven luciferase reporter activation – cell-based, luminescence, HEK293, lit1-tk-luc reporter, primary screen (AID 652067;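 further: 100% = response to 3 µM Δ7-dafachronic acid high control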)). Conditions: HEK293 hcDAF-12 lit1-tk-luc reporter, at 6.8 µM, active compounds read high, 0% DMSO, 100% Δ7-dafachronic acid.

SMILES | activation
CC(CCc1ccccc1)NCC(O)c1cccc([N+](=O)[O-])c1 (stereo unspecified) | -0.61%
COC(=O)C1=C(C)N(Cc2ccc(F)cc2)C(=S)NC1c1cccc(Cl)c1 (stereo unspecified) | -0.58%
C=CCN1C(=O)[C@@H](CC(=O)N2CCN(C(=O)OCC)CC2)[C@]2(C(=O)OCC)CCCCC/C=C/12 | 0.11%
COc1ccc(C2=Nc3ccccc3NC(=O)C2N(C(=O)c2cc3ccccc3[nH]2)c2ccccc2)cc1 (stereo unspecified) | 6.3% (active)
c1ccc2[nH]c(-c3nc4ccccc4[nH]3)nc2c1 | 11.1% (active)
C/C(=N\NC(=S)NC1CCCCC1)c1ccc(C)o1 | -1.13%
O=C(NCCc1cccc(F)c1)C1CCCN(c2nc3ccccc3s2)C1 (stereo unspecified) | -1.62%
CCCNC(=O)Nc1ccc2c(c1)C(=O)N(C)[C@H]1CC[C@H](CC(=O)NCC3CCCCC3)O[C@@H]1CO2 | 1.19%
Cc1cc(NS(=O)(=O)c2ccc(NC(=O)CSc3nnc(SCc4ccc(F)cc4)s3)cc2)nc(C)n1 | 0.88%
COc1ccc([C@H]2OC(=O)C[C@H]2C(=O)N2CCN(c3ccccc3F)CC2)cc1OC | -0.81%
COc1ccc(-n2c(COc3ccccc3)nnc2SCC(=O)Nc2ccc3c(c2)OCO3)cc1 | -3.31%
O=c1[nH]c2ccccc2s1 | 1.16%
Cc1cc(NS(=O)(=O)c2ccc(NC(=O)CSc3nnc(-c4ccc(C(C)(C)C)cc4)n3Cc3ccco3)cc2)nc(C)n1 | -0.89%
COc1ccccc1C(=O)NC1CCCCN(C(C)C)C1=O (stereo unspecified) | 0.55%
CC(C)c1cccc(-c2csc(C(O)c3ccccc3)n2)c1 (stereo unspecified) | 1%
COc1ccc(C2CC(c3ccccc3)=NN2C(=O)c2ccc(Cl)c([N+](=O)[O-])c2)cc1 (stereo unspecified) | 0.35%
C/C(=N/OC(=O)c1cccc(C(F)(F)F)c1)c1cnccn1 | -0.26%
CNS(=O)(=O)c1ccc(NC(=O)Nc2ccc3c(c2)OCO3)cc1 | 4.15%
COC(=O)C1=C(C)N(Cc2cccc(C(F)(F)F)c2)C(=NCc2ccccc2)NC1c1ccc(Cl)cc1 (stereo unspecified) | -0.23%
Cc1ccccc1C(=O)OC1OC(=O)C(Cl)=C1Nc1ccccc1 (stereo unspecified) | -2.44%
COc1ccc(C2=NOC(COC(=O)c3ccc4ccccc4n3)C2)cc1 (stereo unspecified) | 7.15% (active)
COc1ccccc1C(=O)NC(=O)COC(=O)C1CC1 | 0.43%
CCC(=O)N(Cc1cc2ccccc2[nH]c1=O)c1ccc(OC)cc1 | -1.6%

SMILES | activation
CN(NC(=O)C1CC(=O)N(c2ccccc2)C1)C1=NS(=O)(=O)c2ccccc21 (stereo unspecified) | 1.93%
CCOC(=O)c1cc2ccccc2n1CC(=O)c1ccccc1 | 1.16%
Nc1ccc2c(c1)C(O)c1ccc(Cl)cc1-2 (stereo unspecified) | 0.07%
COc1ccc(C(=O)OCCN(C)C2CN(Cc3cn(Cc4cccc(C)c4)nn3)S(=O)(=O)C2)cc1OC (stereo unspecified) | -2.89%
COc1ccc(CN2C(=O)N3Cc4cc(OC)ccc4C3CS2(=O)=O)cc1 (stereo unspecified) | -4.29%
COC(=O)C1=C(C)N(Cc2cccc(C(F)(F)F)c2)C(=NCc2ccccc2)NC1c1ccccc1C(F)(F)F (stereo unspecified) | -0.61%
Cc1ccc(NC(=S)NNC(=O)CSc2nnc(SCc3ccccc3Cl)s2)cc1 | 0.49%
COc1ccc2nc(-c3ccccn3)ccc2c1 | 8.16% (active)
Cc1cc(-c2ccccc2)n2nc(C)c(-c3ccccc3)c2n1 | -0.96%
C=CCn1c(=NC(=O)c2ccc(S(=O)(=O)N3CCCC3)cc2)sc2cc(NC(C)=O)ccc21 | -1.46%
Cc1cccc(C)c1NC(=O)CSc1nc2c([nH]1)c(=O)n(C)c(=O)n2C | -0.94%
CCOC(=O)[C@]12CCCCC/C=C\1N(Cc1ccc(OC)cc1)C(=O)[C@H]2CC(=O)N1CCOCC1 | 4.16%
O=C(Nc1ccc2nc3n(c(=O)c2c1)CCCC3)c1ccc(Cl)nc1 | -2.27%
CN(Cc1ccccc1Cl)C(=O)C1CCC(=O)N(CCc2cccc(F)c2)C1 (stereo unspecified) | -0.75%
CCCCCCCCN1C(=O)[C@@H](CC(=O)NCCCC)C[C@@]2(C(=O)OC)C1=C[C@H](C(C)(C)C)O[C@@H]2C | 2.12%
Cn1c(-c2ccco2)nc2cc3ccccc3cc21 | 17.4% (active)
Cc1ccc(N2C(=O)C(NC(=O)c3c(F)cccc3F)(C(F)(F)F)C3=C2CC(C)(C)CC3=O)cc1 (stereo unspecified) | -1.79%
CCOc1cccc(C(=O)Nc2cnn(Cc3ccccc3)c2)c1 | -0.69%
CCOc1ccc(NC(=O)CSc2ncnc3c2sc2ccccc23)cc1 | 2.39%
CC(=O)Oc1ccc2c(=O)oc(-c3ccc([N+](=O)[O-])cc3)nc2c1 | -2.73%
NS(=O)(=O)c1ccccc1NC(=O)c1c(O)c2ccccc2[nH]c1=O | 15.2% (active)
CN(C(=O)COc1ncnc2c1cnn2-c1ccccc1)C1CCCCC1 | -0.54%
CC(=O)c1ccc(S(=O)(=O)NCC2CCN(C(=O)C(=O)c3cccs3)CC2)cc1 | -1.54%

SMILES | activation
CC[C@H](C)[C@H]1CNC(=O)C(=O)N1CC1CCN(CCc2ccc(OC)c(OC)c2)CC1 | -1.29%
CC(=O)C1(C(=O)Nc2nccs2)CC(c2ccccc2C(F)(F)F)=NO1 (stereo unspecified) | -0.69%
O=C(OCC(=O)N1CCOCC1)c1ccc2ccccc2c1 | 0.31%
COc1ccc(C2=CN(Cc3ccccc3)C(c3ccc(OC)cc3)CC2=O)cc1 (stereo unspecified) | -0.85%
O=C(COC(=O)c1ccccn1)Nc1cccc2ccccc12 | -0.09%
CC(=O)c1ccc(NC(=O)Cn2c(=O)oc3ccccc32)cc1 | -1.53%
CCN(c1ccccc1)S(=O)(=O)c1cc(C(=O)NCc2ccccn2)ccc1C | -0.36%
N[C@@H](Cc1ccccc1)C(=O)N1CCOCC1 | -1.46%
CC(C#N)OC(=O)c1cccnc1SCC(=O)Nc1ccc2c(c1)OCO2 (stereo unspecified) | 7.41% (active)
Cc1[nH]nc2c1C(c1ccc(Br)cc1)NC2=O (stereo unspecified) | 1.05%
O=C(Nc1ccccc1)Nc1nc2ccccc2s1 | 15.3% (active)
Clc1ccc2nc(CSc3ccccc3)cn2c1 | 6.03% (active)
CC(Oc1ccccc1)C(=O)NN1Cc2ccccc2C1=N (stereo unspecified) | -1.32%
CC(C)c1ccc(C=NNc2ccc([N+](=O)[O-])cn2)cc1 | 9.24% (active)
Cc1nn2c(c1-c1ccccc1)N=C(c1ccco1)CC2c1ccccc1 (stereo unspecified) | -0.56%
FC(F)(F)c1ccccc1Cc1c(-c2ccccc2)nc2c3ccccc3ccn12 | 5.96% (active)
Nc1ccn([C@@H]2O[C@H](C(=O)N[C@H]3CCCCNC3=O)[C@@H](O)[C@H]2O)c(=O)n1 | 0.58%
O=C(N/N=C/c1ccc(OC(=O)c2ccccc2Cl)cc1)c1ccc(O)cc1 | 5.89% (active)
COc1ccc(C(=O)NCC[N+](C)(C)C)cc1 | -0.19%
CCOc1ccc(C2c3[nH]c4ccccc4c3CCN2Cc2cn(CC)nc2C)cc1 (stereo unspecified) | 6.76% (active)
Cc1cc2ncn(CCCCOc3ccccc3)c2cc1C | -1.91%
CCOC(=O)c1nc(-c2ccc3c(c2)OCO3)[nH]c1C | 4.99%
Cc1nnc(SCC(=O)N2CCN(c3ccccc3)CC2)n1-c1ccccc1 | 6.51% (active)

SMILES | activation
O=C1NC(Nc2nc3ccccc3s2)(C(F)(F)F)C(=O)N1C1CCCCC1 (stereo unspecified) | 2.82%
CCCCc1nc2ccccc2c(NC(=O)CN2CCN(C)CC2)c1CCC | 0.46%
CC(=O)NC(c1ccccc1)c1nc(-c2cccc(C(C)C)c2)cs1 (stereo unspecified) | -2.11%
O=C(OCC#CCSc1nnc(-c2ccco2)o1)c1ccc(F)cc1 | -1.32%
FC(F)(F)Oc1ccc(-c2cn3cccnc3n2)cc1 | 0.45%
COc1cccc2sc(Nc3nc(C)c(C(C)=O)s3)nc12 | 6.52% (active)
O=C(Nc1ccc([N+](=O)[O-])cc1)OCCc1ccccn1 | 1.17%
COc1cccc(/C=C(/CC(=O)Nc2ccc(N3CCOCC3)cc2)c2nc3ccccc3s2)c1 | 6.15% (active)
Cc1cc(C)cc(NC(=O)C(OC(=O)c2ccc(O)cc2)c2ccccc2)c1 (stereo unspecified) | 2.07%
CN1C(=O)c2cc(NS(C)(=O)=O)ccc2OC[C@@H]2O[C@@H](CC(=O)NCc3ccc(-c4ccccc4)cc3)CC[C@H]21 | 0.33%
COc1cccc(CNC(=O)CNS(=O)(=O)c2ccc3nc(C)sc3c2)c1OC | -1.15%
O=C(O)c1ccccc1CSc1nc2ccccc2s1 | 8.09% (active)
N#Cc1ccc(C2N=C(c3ccccc3)NO2)cc1 (stereo unspecified) | 5.73% (active)
O=C(COc1cccc2c1CCNC2=O)NC1CCCCC1 | 0.88%
Cc1cc2c(C)nc(N/N=C/c3ccccc3)nc2o1 | -0.61%
c1ccc(-c2c[nH]c(-c3ccccc3)c2)cc1 | 2.47%
O=C(COC(=O)c1ccco1)Nc1ccc(Cl)cn1 | 0.13%
CC(=O)c1ccc(NC(=O)c2sc3nc4n(c(=O)c3c2C)CCCCC4)cc1 | 3.47%
CCc1ccc2oc(-c3ccc(N)cc3)nc2c1 | 11.8% (active)
CNC(=O)c1sc(Nc2ccc(OCc3ccccc3)cc2)nc1C | -3.73%
COCc1ccc(C(=O)N2CCc3c([nH]c4ccccc34)C2c2ccccn2)s1 (stereo unspecified) | 0.63%
Cc1ccc(NC(=O)c2ccc(Cl)nc2)cc1S(=O)(=O)N1CCOCC1 | -0.39%

— PubChem BioAssay AID652067 (The Scripps Research Institute Molecular Screening Center, 2013)
